TDP1 cell CPT – growth inhibition of DT40 Tdp1-/-;hTDP1 cells with camptothecin (screen for TDP1 inhibitors); AID 686979; hit rate 12% among 420,000; Potency, µM (titrated, usually from 46.2 µM), for inactives: top-dose activity change, negative = growth inhibition, hits mostly inhibitors; chicken DT40 Tdp1-/-;hTDP1 cells + 20 nM CPT, ATP luminescence, 48 h; also: % is scaled to controls: 0 for no effect and ±100 for the full control effect; nearly all actives have a fitted effect of over 55% in size
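Cell growth measured by CellTiter-Glo luminescence after a minimum 48 h, 37 C compound exposure with 20 nM CPT in Tdp1-knockout DT40 cells stably expressing hTDP1, seeded 400/well; qHTS titration format.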
HT1080 IDH1KD tx – HT-1080 IDH1 knockdown cell toxicity (counter line); HT-1080 IDH1 knockdown viability, ATP luminescence, 48 h; Potency, µM (top dose mostly 46.1 µM), inactives show at the top dose activity, negative = toxicity, usual class: cytotoxic; hit rate 2% among 360,000;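 also: 0% = DMSO wells and -100% = cell-free medium wells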
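Luminescent ATP read-out (CellTiter-Glo, 10 min at room temperature) after 48 h compound exposure at 37 °C gave viability of IDH1-knockdown HT-1080 cells. Activity was normalised to DMSO and cell-free wells, then fitted as concentration-response curves.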
TDP1 cell noCPT – qHTS for Inhibitors of human tyrosyl-DNA phosphodiesterase 1 (TDP1): qHTS in cells in absence of CPT. hit rate 15% among 420,000. DT40 Tdp1-/- hTDP1 cells, no CPT, ATP luminescence, 48 h. AID 686978, 2013. Potency, µM (highest dose often 46.2 µM), for inactives: at the top dose activity change, negative = growth inhibition, actives largely listed as inhibitors; also: % is scaled to controls: 0 for no effect and ±100 for the full control effect; nearly all actives have a fitted effect of over 55% in size
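Compound effects on proliferation are scored in DT40 Tdp1-/-;hTDP1 cells in the absence of CPT. ATP levels (CellTiter-Glo luminescence) are recorded after a ≥48 hr, 37 °C incubation.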
HT1080NT lethal – kills 2HG-producing HT-1080-NT fibrosarcoma cells. HT-1080-NT fibrosarcoma viability, CellTiter-Glo ATP luminescence, 48 h. Potency, µM (highest dose often 46.1 µM), for inactives: top-dose activity, negative = less viability, hits mostly cytotoxic. hit rate 1.6% among 360,000;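 also: NT is the 2HG producing partner of a matched IDH1 knockdown line; 0% = DMSO-treated cells and -100% = media-only wells without cells; nearly all actives have a fitted effect of over 55% in size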
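HT-1080-NT fibrosarcoma cells (2HG-overproducing), 750 cells/well in RPMI with 5% FBS, dosed after 2 h and incubated 48 h at 37C. CellTiter-Glo luminescence normalized to DMSO and no-cell wells; concentration-response curves fitted and classed.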
HepG2 tox – kills HepG2 cells in TGF-b inhibitor counter-screen. HepG2 CAGA-GFP viability, ATP luminescence, 18 h. Potency, µM (highest dose often 46.1 µM), for the others: at the top dose activity change, negative = cytotoxicity, hits mostly cytotoxic. hit rate 0.76% among 410,000. AID 588856
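HepG2 CAGA-GFP cells (1000/well, DMEM with 1% FBS) received compound, then TGF-beta at 500 pg/mL final, and were incubated 18 hours at 37 degrees C. Viability was read by CellTiter-Glo luminescence. Media-only wells were set as complete cell-killing and DMSO as no toxicity.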
TGFb SMAD3 inh – blocks TGF-b signaling. HepG2 CAGA-GFP TGF-b/SMAD3 reporter, GFP fluorescence, 18 h; TGF-beta stimulated, 500 pg/mL final. Potency, µM (top dose mostly 46.1 µM), inactives show at the highest dose activity, negative = inhibition, hits mostly inhibitors. hit rate 1.2% among 410,000; also: % is scaled to controls: 0 for no effect and ±100 for the full control effect; nearly all actives have a fitted effect of over 65% in size
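HEPG2 CAGA-GFP cells (1000/well, DMEM with 1% FBS) were pre-incubated 2 h at 37 degrees C, given compound by pin tool, then stimulated with TGF-beta at 500 pg/mL final for 18 h before per-cell GFP fluorescence imaging.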
* hit, by the source's call; ? = inconclusive; . = no result given; [ ] = dose if it differs, or a comment. This is a sample that favours compounds with a hit; in the whole collection about 17% have one here. Calls follow the shape of the dose curve; as a rule, active = well fitted curve in the direction sought with a large enough effect; inconclusive = small, poorly fitted or top-dose-only effect, or another doubt; inactive = no such curve, though single readings can be large; an effect the other way counts as inactive or inconclusive. Potency is read from the fitted curve at half-maximal effect.

SMILES	TDP1 cell CPT	HT1080 IDH1KD tx	TDP1 cell noCPT	HT1080NT lethal	HepG2 tox	TGFb SMAD3 inh
COc1ccc(-c2ccc(CN3C(CC(C)C)C(=O)N(Cc4cn(Cc5ccco5)nn4)CCS3(=O)=O)cc2)cc1OC (configuration not stated)	?	-3%	16µM*	-4%	-11%	10%
Cc1cccc(-n2cc(-c3ccccc3)c3c(NC(C)C)ncnc32)c1	21µM*	.	23µM*	.	-16%	-32%
O=c1cc(CN2CCN(c3ccccc3F)CC2)c2c(ccc3ccccc32)o1	16µM*	5%	18µM*	5%	-34%	?
Cc1cc(Cl)ccc1OCC(=O)N1CCC(c2nc3ccccc3o2)CC1	?	.	16µM*	.	-23%	?
Cc1nn(CC(=O)N2CCC(C)CC2)c(=O)c2cc3occc3n12	-12%	.	-4%	.	8%	-4%
CCOC(=O)[C@]12CCCC=C1N(CCC1=CCCCC1)C(=O)[C@H](CC(=O)N1CCCC1)C2	2.1µM*	-27%	2.3µM*	-19%	.	.
CCOc1ccc(N(C(C)C(=O)N2CCOCC2)S(C)(=O)=O)cc1 (configuration not stated)	-2%	1%	-17%	-4%	36%	-9%
COCOCCn1cc(CN2CCS(=O)(=O)N(Cc3ccc(-c4ccncc4)cc3)C(C)C2=O)nn1 (configuration not stated)	-18%	13%	-16%	18%	-4%	-3%
O=C(COc1ccc(C(=S)N2CCOCC2)cc1Cl)Nc1ccccc1Cl	-22%	13%	-19%	16%	-55%	-8%
CC(C)Cn1c(N)c(C(=O)COC(=O)CCc2nc3ccccc3c(=O)[nH]2)c(=O)n(C)c1=O	?	-9%	-20%	-2%	1%	0%
Cc1c(C(=O)Nc2cccc(C(F)(F)F)c2)oc2ccc(S(=O)(=O)N3CCOCC3)cc12	-13%	?	-26%	9%	-4%	1%
CN1CCN(S(=O)(=O)c2ccc([N+](=O)[O-])cc2)CC1	-5%	-3%	18%	-3%	-40%	-23%
CC(C)(C)NC(=O)C(c1ccco1)N(C(=O)Cn1nnc(-c2ccc(F)cc2)n1)c1ccccc1F (configuration not stated)	29µM*	?	16µM*	-19%	-4%	4%
CCC(CCc1ccccn1)C(=O)c1ccccc1 (configuration not stated)	-22%	18%	-22%	15%	4%	-1%
COc1ccc(CCCc2nnc(SCC(=O)NN)o2)c(C)c1	17%	-11%	?	-12%	0%	0%
Cc1cc(/C=C2\SC(N)=NC2=O)c(C)n1-c1ccc(F)cc1	-17%	0%	?	3%	13µM*	-10%
CCc1nc2ccc(C(=O)N3CCCCC3)cn2c1N(C)CCCc1ccccc1	?	3%	?	6%	-30%	?
Cc1nn(C)c2c1c(C(F)(F)F)cc(=O)n2C(C)C(=O)NCCc1ccc(Cl)cc1 (configuration not stated)	15µM*	.	?	.	-2%	5%
CCOc1cc(CN2CCN(S(=O)(=O)Cc3ccccc3)CC2)ccc1OC	-19%	-5%	23µM*	14%	0%	13%
COc1cc2c(cc1OC)C(C)N(C(=O)Nc1cc(C)cc(C)c1)CC2 (configuration not stated)	3.3µM*	7.3µM*	2.6µM*	6.5µM*	-17%	-22%
CCOc1ccc(CSCCNC(=S)Nc2ccccc2)cc1	23µM*	-9%	23µM*	6%	-6%	-26%
COC(=O)/C(=C(O)\C=C\c1ccccc1[N+](=O)[O-])c1nc2ccccc2[nH]1	12µM*	-20%	15µM*	-15%	-18%	-1%
O=C1NC[C@H](CCCCN2CCN(CC3CCCCC3)C(=O)C2=O)N(CCc2ccccc2)C1=O	6%	19%	-10%	21%	.	.
COC(=O)c1ccccc1NC(=O)c1cccc(NC(=O)c2ccc(Br)o2)c1C	2.9µM*	10µM*	1.8µM*	13µM*	-8%	4%
COc1cc(/C=N/NC(=O)c2cccc(NC(=O)c3ccccc3)c2)ccc1O	-11%	0%	?	-6%	-2%	9%
SMILES	TDP1 cell CPT	HT1080 IDH1KD tx	TDP1 cell noCPT	HT1080NT lethal	HepG2 tox	TGFb SMAD3 inh
CCNS(=O)(=O)c1ccc(CCC(=O)NC2CCCC2)cc1	-2%	1%	-25%	2%	0.1µM*	-7%
CC(=O)N1CCCc2cc(S(=O)(=O)N3CCCC(C(=O)NCc4ccccc4Cl)C3)ccc21 (configuration not stated)	21µM*	0%	26µM*	10%	-1%	-3%
CCOC(=O)[C@]12CCC=C1N(Cc1ccc3c(c1)OCO3)C(=O)[C@H](CC(=O)NCCCOC)C2	-10%	13%	-27%	16%	.	.
CCOC(=O)c1ccc(NC(=S)N(CCN(C)C)Cc2cccs2)cc1	16µM*	?	?	-58%	-18%	-1%
C/C(=C1/C=Nc2ccccc21)c1ccc(N(C)C)cc1	7.9µM*	.	10µM*	.	-42%	?
C#CCOCC1CN(C)C(=O)O1 (configuration not stated)	-1%	-1%	2%	0%	-3%	?
O=c1c2sc3ccccc3c2n(Cc2cccc(Cl)c2)c(=O)n1Cc1ccccc1	13µM*	.	?	.	-53%	-25%
CCn1c(=O)c2ccccc2n(Cc2ccccc2C)c1=O	?	-14%	?	-5%	-2%	10%
CC(C)c1cc(C(=O)Nc2sc3c(c2C#N)CCC3)no1	?	?	23µM*	-20%[9.24 µM]	-5%	6%
Cc1ccc(CN(C(=O)Cn2nnc3ccccc32)C(C(=O)NCc2ccco2)c2cccs2)cc1 (configuration not stated)	?	-6%	23µM*	-9%	7%	?
CCOc1ccc(C(=O)Nc2cccc(OCc3cc(=O)n4cc(C)sc4n3)c2)cc1	-9%	.	-17%	.	0%	-20%
C=C(C)c1nc(Oc2ccccc2)nc(Oc2ccccc2)n1	7.3µM*	?	6.5µM*	?	-93%	11µM*

Screening results deposited in PubChem BioAssay by National Center for Advancing Translational Sciences (NCATS).
